Assay outcomes (PubChem)
HT1080-NT tox: kills 2HG-producing HT-1080-NT fibrosarcoma cells. AID 686970. 360,000 compounds, 1.6% hits. Potency, µM (doses to about 46.1 µM), hits mostly cytotoxic. HT-1080-NT fibrosarcoma viability, CellTiter-Glo ATP luminescence, 48 h;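 also: NT is the 2HG producing partner of a matched IDH1 knockdown line; nearly all actives have a fitted effect of over 55% in size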
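Luminescent CellTiter-Glo readout after 48 hours of compound exposure at 37 degrees C defined viability of HT-1080-NT cells. Activity was normalized to DMSO wells and cell-free media wells; concentration-response curves were fitted and assigned curve classes.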
DT40 TDP1 no CPT: qHTS for Inhibitors of human tyrosyl-DNA phosphodiesterase 1 (TDP1): qHTS in cells in absence of CPT | DT40 Tdp1-/- hTDP1 cells, no CPT, ATP luminescence, 48 h | 420,000 compounds, 15% hits | Potency, µM (doses to about 46.2 µM), most hits filed as inhibitors; also: nearly all actives have a fitted effect of over 55% in size
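Readout: luminescence from CellTiter-Glo after 30 min in the dark at RT. Cells: DT40 Tdp1-/- with stable hTDP1, 400/well. Exposure: compounds alone, ≥48 hr, 37 °C.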
DT40 TDP1 CPT: DT40-hTDP1 cell growth loss with CPT; chicken DT40 Tdp1-/-;hTDP1 cells + 20 nM CPT, ATP luminescence, 48 h; Potency, µM (series often up to 46.2 µM), actives largely listed as inhibitors; 420,000 compounds, 12% hits; also: nearly all actives have a fitted effect of over 55% in size
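Chicken DT40 Tdp1-/- cells complemented with human TDP1, 400 cells/well, exposed to compounds plus 20 nM camptothecin for at least 48 h at 37 C; viability read as ATP content by CellTiter-Glo luminescence.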
HT1080 IDH1KD tx: kills HT-1080 cells with IDH1 knockdown; HT-1080 IDH1 knockdown viability, ATP luminescence, 48 h; Potency, µM (doses to about 46.1 µM), most hits filed as cytotoxic; 360,000 compounds, 2% hits
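Knockdown cells (IDH1KD HT-1080) received compounds 2 h after plating at 750 cells/well and were kept 48 h at 37 °C in 5% FBS RPMI. A CellTiter-Glo luminescence read gave % activity for curve fitting.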
IL-1B inflam inh: inhibitors of inflammasome signaling (IL-1 beta secretion); 360,000 compounds, 4.7% hits; activity change, % at 57.5 µM; THP-1 LPS/ATP IL-1B secretion, AlphaLISA, 16 h; stronger effect = lower value; in the data active = activity change below about -50%; inconclusive = mostly about -30% to -49%
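Secreted IL-1B measured by AlphaLISA bead assay after 16 h compound exposure of THP-1 cells; compounds (final up to 57.5 uM) added 1 h before LPS (250 ng/mL) and ATP (1.25 mM) stimulation; lower signal means less secretion.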
A number is an active result; 0 = inactive; ? = inconclusive; - = not tested or not shown; ! = not active in a repeat; [ ] = dose if it differs, or a comment. This is a sample that favours compounds with a hit; in the whole collection about 19% have one here. Unless noted, calls follow the shape of the dose curve; as a rule, active = well fitted curve in the direction sought with a large enough effect; inconclusive = small, poorly fitted or top-dose-only effect, or another doubt; inactive = no such curve, though single readings can be large; an effect the other way counts as inactive or inconclusive.

SMILES	HT1080-NT tox	DT40 TDP1 no CPT	DT40 TDP1 CPT	HT1080 IDH1KD tx	IL-1B inflam inh
S=c1[nH]nc(-c2ccncc2)n1/N=C/C(Cl)=C\c1ccccc1	?	8.2µM	13µM	?	-62.6
CSS(=O)(=O)c1cccc2cccnc12	0	5.8µM	5.8µM	0	0
COc1ccc2ccc(OC)c(/C=N/NC(=O)c3cc4ccccc4o3)c2c1	?	18µM	?	?	0
CCN(C(=O)c1c([N+](=O)[O-])cnn1C)c1ccccc1	0	0	0	0	0
CCOC(=O)c1sc(NC(=O)COC(=O)C(CCSC)NC(C)=O)nc1C (stereo not given)	0	0	0	0	0
CCN(CC)S(=O)(=O)c1ccc(N2CCOCC2)c(NC(=O)c2cc3ccccc3oc2=O)c1	0	16µM	?	0	0
CCCCOc1ccc(S(=O)(=O)n2c(C)nc3ccccc32)cc1	?	?	?	0	0
Cn1c(/C=C/c2ccc(Br)cc2)nc2ccccc2c1=O	0	18.4µM	?	0	0
COc1ccc(CNC(=O)Cc2ccc(NC(=O)C3=C(C)OCCS3)cc2)cc1	?	2.06µM	2.31µM	5.8µM	0
COc1cc(CNc2ccc(C(=O)O)cc2)cc(Br)c1OCC(=O)NC(C)(C)C	0	?	0	0	0
Cc1ccc(-c2c(CN3CCN(c4cccc(C)c4C)CC3)csc2C)cc1	-	20.6µM	14.6µM	-	-
Cn1c(C(=O)NCc2ccccc2)cc2oc3ccccc3c21	?	0	0	?	?
Cc1ccccc1OCCC(=O)OCC(=O)NC1CCCCC1	0	0	0	0	0
CC(NCc1ccco1)C(=O)N1CCc2ccccc2C1 (stereo not given)	0	0	0	?	0
CCCOc1ccc(C(=O)NC(=S)NCc2cccnc2)cc1	0	?	?	0	0
Cc1ccc(N(CC(=O)NCc2ccc3c(c2)OCO3)S(=O)(=O)c2c(C)noc2C)cc1	0	23µM	?	0	0
COc1ccccc1-c1cc(C(F)(F)F)nc(S(=O)(=O)CCCC(=O)Nc2ccc(F)c(Cl)c2)n1	-	?	0	-	-
COc1ccccc1NC(=O)C1CCCN(c2nnc(C)c3c(C)n(-c4ccccc4)nc23)C1 (stereo not given)	-	8.2µM	16µM	-	-
COc1ccc(CN2CCCC(CO)(Cc3ccc(F)cc3F)C2)cc1 (stereo not given)	?	?	?	?	-83.5
O=c1[nH]c(C(F)(F)C(F)(F)C(F)(F)F)no1	0	0	0	0	0
C=CC[C@H](CC(=O)N(CCO)Cc1ccccc1)C(=O)N[C@@H](C)COC(=O)[C@@H](CC=C)Cc1ccc(F)cc1	0	?	16µM	0	0
CCS(=O)(=O)NCCc1csc2nc(-c3ccc(C)cc3)nn12	-	?	16.4µM	-	-
Cc1ccc(NC(=O)c2ccc3c(c2)OCCO3)cc1C	0	?	0	0	-50.1
Cc1nn2c(=O)cc(COC(=O)c3ccc(C(C)(C)C)cc3)nc2s1	-	?	0	-	-
CC(C)NC(=O)C1(C)CCN1C(=O)C(c1ccccc1)c1ccccc1 (stereo not given)	0	0	0	0	0
SMILES	HT1080-NT tox	DT40 TDP1 no CPT	DT40 TDP1 CPT	HT1080 IDH1KD tx	IL-1B inflam inh
N#CCSc1nc2sc3c(c2c(=O)n1C1CCCCC1)CCCC3	0	23µM	?	0	?
N#Cc1nc(N(c2ccccc2)c2ccccc2)nc(-n2cccc2)n1	-	3.5µM	7.1µM	-	-
Cc1nnc(N2CCN(c3ccc(Cl)cc3)CC2)c2c1nnn2Cc1ccc(F)cc1	-	2.59µM	?	-	-
O=C(c1ccccc1)c1ccc(OCCCCN2CCCCC2)cc1	0	0	0	0	0
C[C@@H]1CN([C@@H](C)CO)C(=O)CCCn2nncc2CO[C@@H]1CN(C)C(=O)Nc1ccc(C(C)(C)C)cc1	0	0	0	0	0
NS(=O)(=O)c1ccc(Cc2ncc(C(F)(F)F)cc2Cl)s1	0	?	?	0	0
CCOCCCNC(=S)N1CCCN(c2nc3c(C)c(C)ccc3cc2C#N)CC1	0	?	?	0	?
COc1ccc2[nH]cc(C(=O)CN3CCCC(C)C3)c2c1 (stereo not given)	0	0	0	0	0
Cc1ccc(NC(=O)c2c3c(nc4ccccc24)CCC3)cc1S(=O)(=O)N(C)C	0	?	16µM	0	0
CCOc1ccc(N=C/C=C/c2ccccc2)c(O)c1	0	18.4µM	18.4µM	0	0
CC1=CC(C)(C)N(S(=O)(=O)c2ccc(F)cc2)c2ccccc21	11µM	?	26µM	?	0
Cc1nc(-c2ccccc2)sc1C1(C)CC(c2cccc(F)c2)=NO1 (stereo not given)	0	0	0	0	0
CCN(CC)c1ccc(/C=N/NC(=O)c2cccc(S(=O)(=O)Nc3ccccc3OC)c2)c(O)c1	?	2.91µM	3.26µM	?	0
CCOC(=O)Cc1csc(/C(=N/O)C(N)=O)n1	0	0	0	0	0
O=C(Nc1ccc(F)cc1)N1CCc2ccccc2C1	0	?	0	0	-55
CCc1ccc(-c2csc(NC(=O)C3=COCCO3)n2)cc1	0	?	12µM	0	0
Cc1cccc(N/N=C(\C#N)S(=O)(=O)C(C)(C)C)c1	0	?	0	0	0
CC(=O)c1ccc(NC(=O)c2ccc(C)c(S(=O)(=O)N3CCOCC3)c2)cc1	0	?	0	0	0
COc1ccccc1CN(Cc1nc2ccccc2c(=O)[nH]1)C(=O)Nc1ccccc1	0	3.5µM	3.5µM	0	0
CCOC(=O)c1sc(NN=C(C(=O)OC)C(=O)OC)c(C(=O)OCC)c1C	0	?	?	0	0
O=C(N/N=C/c1ccc(O)cc1O)c1ccc(NC(=O)C2CCCCC2)cc1	?	7.3µM	6.5µM	9.2µM	0
O=C(COc1ccccc1)Nc1ccc(S(=O)(=O)N(Cc2ccccc2)c2ccccc2)cc1	-	15µM	?	-	-
CCCN(CCC)S(=O)(=O)c1ccc(C(=O)Nc2nc3c(s2)CCc2ccccc2-3)cc1	18µM	15µM	16µM	?	0
Cc1ccc(C)c(N2CCN(CCCNC(=O)Cn3cccc3C(=O)c3ccccc3C)CC2)c1	23µM	2.6µM	2.6µM	23µM	-114
COC(=O)N1CCC2(CCN(C(=O)NC(C)C)CC2)CC1	-	0	0	-	-
O=C(NCCN1CCN(c2cccc(Cl)c2)CC1)Nc1ccccc1C(F)(F)F	-	18.4µM	?	-	-
O=C(Cn1cc(S(=O)(=O)Cc2ccc([N+](=O)[O-])cc2)c2ccccc21)N1CCOCC1	0	0	0	0	0
O=C(NNC(=S)NC(=O)c1ccccc1[N+](=O)[O-])c1ccccc1O	0	18µM	?	0	0
